# Bioassay records from PubChem BioAssay.
# D1 antag: Antagonist of Human D 1 Dopamine Receptor: qHTS; 3.2% of 360,000 active; HEK293 TREx D1 cells, calcium flux, dopamine EC80; stronger effect = lower value; AID 504652, 2011; activity change, negative = inhibition, % at 10 µM; D(1A) dopamine receptor (Homo sapiens), P21728; in the data active = activity change below about -30%
#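 Compound effects on dopamine-evoked calcium signalling were measured in tetracycline-induced HEK293 Trex D1 cells. Dopamine at EC80 followed a 180 s compound pre-read, and fluorescence was tracked kinetically for 180 s more.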
# TRHR ag: qHTS for Small Molecule Agonists and Allosteric Enhancers of Human TRH Receptor: Primary Screen for Agonists | TRHR cells, calcium flux fluo-8, FDSS agonist mode | activation, % at 2 µM | 0.18% of 360,000 active
# Target sequence (P34981 whole entry, looked up): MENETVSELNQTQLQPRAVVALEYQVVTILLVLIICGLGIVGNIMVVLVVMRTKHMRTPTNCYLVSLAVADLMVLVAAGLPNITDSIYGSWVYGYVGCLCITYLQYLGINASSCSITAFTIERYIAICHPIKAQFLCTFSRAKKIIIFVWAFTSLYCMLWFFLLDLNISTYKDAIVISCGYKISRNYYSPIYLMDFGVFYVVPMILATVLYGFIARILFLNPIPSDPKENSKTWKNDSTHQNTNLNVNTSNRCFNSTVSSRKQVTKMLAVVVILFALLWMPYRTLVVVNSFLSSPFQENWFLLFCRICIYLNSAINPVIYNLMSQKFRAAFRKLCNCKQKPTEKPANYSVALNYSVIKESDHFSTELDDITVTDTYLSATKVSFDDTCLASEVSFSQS
#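 Fluo-8-loaded TRHR cells; 10 s baseline, compound added, kinetic Ca2+ fluorescence read 1/s, agonist mode.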
# TRHR enhancer: qHTS for Small Molecule Agonists and Allosteric Enhancers of Human TRH Receptor: Primary Screen for Enhancers. TRHR cells, fluo-8 calcium fluorescence, EC20 TRH enhancement. 0.66% of 360,000 active. enhancement, % at 2 µM. Thyrotropin-releasing hormone receptor (Homo sapiens), P34981; in the data active = enhancement above about 30%
#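 Enhancer read-out: after compound pinning and an initial kinetic agonist-mode read, an EC20 of TRH (10 nM final) was injected and fluo-8 calcium signal (Ex 480/Em 530) followed at 1 s/cycle for 100 cycles in TRHR-expressing cells.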
# D1 agonist: Allosteric Agonists of the Human D1 Dopamine Receptor: qHTS; HEK293 T-REx D1 cells, calcium flux, agonist mode; activation, % at 2 µM; 1% of 360,000 active; AID 504660, 2011
#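 Agonism was scored from calcium flux recorded over 180 s (1 read/s) after pintool compound addition, following a 10-cycle baseline. Cells were inducible force-coupled HEK293 TREx D1, plated overnight at 30 C and loaded with no-wash calcium dye.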
# D1 PAM: Potentiators of Human D1 Dopamine Receptor: qHTS; D(1A) dopamine receptor (Homo sapiens), P21728; potentiation, % at 10 µM; 0.036% of 360,000 active; HEK293 TREx D1 cells, calcium flux, dopamine EC20 potentiation; in the data active = potentiation above about 30%
# GRP78 ERSR act: qHTS for Inducers of the Endoplasmic Reticulum Stress Response (ERSR) in Human Glioma: qHTS; AID 602332, 2012; 0.02% of 420,000 active; Potency, µM, usual class: activators; U87-MG GRP78 promoter luciferase reporter, 16 h; active = well fitted activation curve with a large enough effect; inconclusive = small, poorly fitted or top-dose-only effect; inactive = no such curve, though single readings can be large or run the other way; also: series mostly up to about 76 µM; nearly all actives have a fitted effect of over 35% in size
#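 Stably transfected U87-MG human glioma cells carrying a GRP78-based luminescent sensor were seeded at 1000 cells/well, pin-dosed with compounds and incubated 16 h. Luciferase reagent was then added, and end-point luminescence was read after 10 min at room temperature.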
# Numbers stand for hits; n = inactive; u = inconclusive; x = no result given. Most compounds without a hit are left out; they make up all but 4% or so of the library. Rule as the data show it, unless noted: active = activation above about 30%; inactive = the rest.
SMILES,D1 antag,TRHR ag,TRHR enhancer,D1 agonist,D1 PAM,GRP78 ERSR act
O=C(CCNS(=O)(=O)c1cccs1)Nc1nccs1,-31.9,n,n,n,n,n
O=Cc1ccc(-c2ccc(F)cc2)o1,n,n,n,n,n,n
CC/C(=N\NC(=S)Nc1cccc(C)c1)c1ccccc1,n,n,n,n,n,n
CC(C)OC(=O)c1c2c(n3ccccc13)C(=O)c1ccccc1C2=O,n,74.7,n,254.5,n,n
O=C1c2ccccc2C(=O)N1CCCCN(C(=O)c1cc([N+](=O)[O-])cc([N+](=O)[O-])c1)c1ccc(Cl)cc1,-50.9,n,n,n,n,n
CCOc1ccc(-c2nc(CN3CCCC(C(=O)N4CCOCC4)C3)c(C)o2)cc1 (stereo not given),n,n,n,n,n,n
O=C(N=c1ccn(-c2nc3ccccc3nc2NS(=O)(=O)c2ccc(Cl)cc2)cc1)c1ccccc1Cl,n,n,n,89,n,x
COc1ccc(OCc2n(CC(=O)OC3CC(C)CCC3C(C)C)c3ccccc3[n+]2C)cc1 (stereo not given),n,n,n,34,n,n
O=C(CBr)c1ccc(Oc2ccc(C(=O)C[n+]3ccccc3Cl)cc2)cc1,x,x,x,x,x,n
Cc1cccc(NS(=O)(=O)c2ccc(C(=O)NCC3CCCO3)cc2)c1C (stereo not given),n,n,n,n,n,n
CCCCNc1c2c3c(cccc3n(C)c1=O)C(=O)c1ccccc1-2,-46.7,94.4,n,326.2,n,n
CC(C)(C)c1ccc(C(=O)NCC(=O)OCc2ccc([N+](=O)[O-])cc2)cc1,-35,n,n,n,n,n
Cc1cccc(N2C(=O)C(O)=C(C(=O)c3cccs3)C2c2ccc(F)cc2)n1 (stereo not given),n,n,n,n,n,n
COC(=O)COc1ccc(S(=O)(=O)Nc2ccc3c(c2)OCCO3)cc1C,n,n,n,n,n,n
O=C(CSc1nnnn1-c1ccc(F)cc1)NNC(=O)c1ccco1,n,n,n,n,n,n
O=C(CCCN1CCC(C(=O)c2ccc(F)cc2)CC1)c1ccc(F)cc1,-85,n,n,n,n,n
CC(C)(C)NC(=O)CSC(=Nc1cccc(F)c1)NC#N,-40,n,n,n,n,u
CCCCOc1ccc(C(=O)CCN2CCOCC2)cc1,-34.4,n,n,n,n,n
O=C(c1ccncc1)N1N=C(C2CCCCC2)CC1(O)C(F)(F)F (stereo not given),n,n,n,n,n,n
COc1ccccc1N1CCN(C(=O)c2ccc(COc3cccc4c3OC(C)(C)C4)cc2)CC1,n,n,n,n,n,n
Cc1ccc(NC(=S)NC2CC3CCCC(C2)N3Cc2cccs2)cc1 (stereo not given),-87,n,n,n,n,n
COc1cc(/C=c2\s/c(=C(/C#N)C(=O)N3CCCC3)n(-c3ccccc3)c2=O)ccc1O,n,71.5,n,138.0,n,n
O=C(O)c1ccc(Cn2ccc3ccccc32)o1,-36,n,n,n,n,n
COc1ccc2oc(=O)cc(CN3CCN(Cc4ccc(OC)c(OC)c4OC)CC3)c2c1,n,n,n,n,n,n
CCN(CC(=O)NCc1ccc(F)cc1)C(=O)c1ccc(C)o1,n,n,32,n,n,n
SMILES,D1 antag,TRHR ag,TRHR enhancer,D1 agonist,D1 PAM,GRP78 ERSR act
COc1ccc(COc2ccccc2C(=O)NCc2ccccc2)cc1F,-37,n,n,n,n,n
COc1cccc(-c2nc3cc(SC)ccc3cc2CN(C(=O)c2sccc2C)C2CC2)c1,x,x,x,x,x,n
Cc1c(O)c2c3c(cccc3c1O)C(=O)N(c1ccccc1)C2=O,n,n,n,53.3,n,n
O=C(NCC(c1cccnc1)N1CCc2ccccc21)C(=O)Nc1ccccc1F (stereo not given),n,n,n,n,n,n
Cc1cc(C)c(S(=O)(=O)N/N=C/c2ccc3c(c2)OCO3)c(C)c1,-72,n,n,n,n,n
c1cncc(OC2CCN(Cc3ccc4c(c3)CN(Cc3ccc5c(c3)OCCO5)CCO4)CC2)c1,x,x,x,x,x,n
N[C@@H](C(=O)N[C@H]1C(=O)N2C(C(=O)O)=C(Cl)CC[C@H]12)c1ccccc1,x,x,x,x,x,n
CCc1ccc(-c2nc(CN3CCC(C(=O)NCc4ccccc4OC)CC3)c(C)o2)cc1,n,n,n,41,n,n
CCC(C)C(CO)NCCCn1cnc2c(SC)ncnc21 (stereo not given),x,x,x,x,x,n
COC(=O)c1ccc(NC(=O)COc2ccc([N+](=O)[O-])cc2)cc1,-35,n,n,n,n,n
CCOc1ccc(NS(=O)(=O)c2ccc(NC(=S)NC(C)=O)cc2)cc1,n,n,n,94.6,n,n
CN1CCN(c2ccnc(N(C)CCCCCCN)n2)CC1,x,x,x,x,x,n
Cc1ccc(NC(=O)c2nnn(Cc3cccc(C(F)(F)F)c3)c2N)c(C)c1,-45,n,n,n,n,n
Cc1ccc(OCc2cc(C(=O)NC(C)Cc3cnccn3)no2)cc1C (stereo not given),-40,n,n,n,n,n
CCc1ccc(C(=O)c2cn(Cc3ccc(F)cc3)c3cc(OC)c(OC)cc3c2=O)cc1,n,n,n,n,n,n
O=C(NCCCN1CCN(c2ccccc2F)CC1)c1ccc2nc(N3CCCCC3)sc2c1,n,n,n,n,n,n
CCOC(=O)c1ccccc1NC(=S)N1CCN(C(=O)c2ccco2)CC1,n,n,n,n,n,n
O=C1CC2CC1C(C(=O)O)C2C(=O)O (stereo not given),x,x,x,x,x,n
Cc1cccc(SCc2noc(C(=O)NC(C)C)c2C(=O)O)c1,n,n,n,n,n,n
Cc1ccccc1NC(=O)CN1C(=O)COc2ccc(S(=O)(=O)N3CCCC3)cc21,n,n,n,n,n,n
Cc1[nH]c(C)c(S(=O)(=O)N(Cc2ccccc2)C(C)C)c1C(=O)N1CCCC1,-34,n,n,n,n,n
CC1CCN(c2ccc(-c3cccc(NC(=O)C(F)(F)F)c3)nn2)CC1,-55,n,n,n,n,n
